The campaign covered roughly 310,000 compounds. About 1,200 (0.39%) were called active. How the calls were made is not given here. Only a sample is shown. Results with a measured potency or affinity are listed apart.
Molecular target: Large T antigen (Simian virus 40) (UniProt P03070)
Assay: TAg ATPase/helicase activity blockers – biochemical (AID 1903)
Conditions: SV40 large T antigen ATPase/helicase inhibition assay; at 20 µM; hits give high values

Sequence of Large T antigen (Simian virus 40) (P03070 whole entry, looked up): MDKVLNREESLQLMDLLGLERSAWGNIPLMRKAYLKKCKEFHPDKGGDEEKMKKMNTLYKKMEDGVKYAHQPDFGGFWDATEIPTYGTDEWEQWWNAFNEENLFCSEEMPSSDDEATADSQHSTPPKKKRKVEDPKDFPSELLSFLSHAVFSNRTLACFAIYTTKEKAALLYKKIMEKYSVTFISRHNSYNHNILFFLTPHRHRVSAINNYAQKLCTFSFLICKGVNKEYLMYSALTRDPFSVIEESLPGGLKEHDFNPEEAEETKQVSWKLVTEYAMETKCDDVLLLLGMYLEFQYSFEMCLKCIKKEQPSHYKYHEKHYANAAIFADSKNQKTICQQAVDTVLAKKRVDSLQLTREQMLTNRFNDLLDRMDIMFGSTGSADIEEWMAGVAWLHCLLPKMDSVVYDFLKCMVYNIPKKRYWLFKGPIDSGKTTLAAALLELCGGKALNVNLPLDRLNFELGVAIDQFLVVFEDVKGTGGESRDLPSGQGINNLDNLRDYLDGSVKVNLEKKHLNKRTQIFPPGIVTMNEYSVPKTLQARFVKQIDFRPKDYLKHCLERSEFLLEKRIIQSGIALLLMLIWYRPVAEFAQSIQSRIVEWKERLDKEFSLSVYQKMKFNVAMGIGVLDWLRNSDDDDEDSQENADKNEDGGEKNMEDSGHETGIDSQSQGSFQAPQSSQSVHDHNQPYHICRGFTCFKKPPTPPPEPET

inhibition, inactive:
O=C(CCN1CCN(c2ccc(Cl)cc2)CC1)Nc1nccs1 17.1%
COC(=O)c1ccc(CN2CCC(n3nccc3NC(=O)C3CCCC3)CC2)cc1 20%
O=C(COC(=O)C1(c2ccccc2)CC1)NNC(=O)c1ccccc1 11.2%
COc1cc(C=O)ccc1OCCOCCOc1cc(C)ccc1Cl 10.5%
O=C(c1ccc(-c2ccc([N+](=O)[O-])cc2)o1)N1CCCCC1 9.33%
Cc1ccc(N2NC(=O)/C(=C/c3ccc(-c4ccc(Cl)c(C(=O)O)c4)o3)C2=O)cc1 14.8%
Cc1ccc(N2NC(=O)/C(=C/c3ccc(-c4ccc(Cl)c(C(=O)O)c4)o3)C2=O)cc1C 33.6%
O=C(O)c1cc(-c2ccc(/C=C3/SC(=S)N(Cc4ccccc4)C3=O)o2)ccc1Cl 24.7%
O=C(O)c1cc(-c2ccc(/C=C3\NC(=O)N(c4ccc(Cl)cc4)C3=O)o2)ccc1Cl 31.3%
C#CCN1C(=O)S/C(=C\c2ccc(-c3ccc(Cl)c(C(=O)O)c3)o2)C1=O 11.9%
CCOC(=O)CN1C(=O)S/C(=C\c2ccc(-c3ccc(C(=O)O)c(Cl)c3)o2)C1=O 17%
O=C(CCN1C(=O)C2CC=C(Cl)CC2C1=O)Nc1ccccc1O (stereo unspecified) 3.99%
C/C(=N\Nc1ccc(C(=O)O)cc1)c1ccc(S(=O)(=O)NCc2ccco2)cc1 11%
CCc1cccc(C)c1NC(=O)c1ccc2c(c1)CCN2S(C)(=O)=O 1.63%
Nc1ccc2c(c1)Cc1cc([N+](=O)[O-])ccc1-2 7.98%
Nc1ccc2c(c1)C(=O)c1ccccc1C2=O 7.9%
CC(=O)N1CCN(C(=O)CSc2nc3c(cnn3-c3ccccc3)c(=O)[nH]2)CC1 2.65%
Cc1cccc2cc(CN(CCCN3CCOCC3)Cc3nnnn3C(C)(C)C)c(=O)[nH]c12 10%
O=C(Nc1ccccc1Cl)N1CCSc2ccccc21 5.32%
CCCn1c(=O)c2ccccc2n2c(SCC(=O)c3ccccc3)nnc12 16.8%
COc1cccc(-n2c(SCC(N)=O)nc3ccccc3c2=O)c1 4.09%
CCCCn1c(=O)c2ccccc2c2ccccc2c1=O 3.41%
CCCCCn1c(=O)c2ccccc2n2c(CCl)nnc12 15.8%
COCCCn1c(=O)c2ccccc2n(Cc2ccccc2)c1=O 7.67%
Cc1nnc2n(-c3ccccc3)c(=O)c3ccccc3n12 -1.7%
CCCn1c(=O)c2ccccc2n2c(SCC(N)=O)nnc12 9.05%
COCCCn1c(=O)c2ccccc2c2ccccc2c1=O -0.58%
Cn1c(CNC(=O)C(Cc2ccccc2)NC(=O)c2cccc(F)c2)cc(=O)n(C)c1=O (stereo unspecified) -0.65%
O=C(NNC(=O)c1ccc[nH]1)c1cc(Cl)cc(Cl)c1 10.3%
COc1ccccc1C(=O)NNC(=O)c1ccc(NS(=O)(=O)c2cccs2)cc1 16.7%
O=S(=O)(c1ccccc1)N1CCN(Cc2ccc(Cl)cc2)CC1 10.3%
O=C1CCCC/C1=C/Nc1cccc(C(F)(F)F)c1 18.4%
CC1SCC(NC(=O)c2ccccc2Cl)CS1 (stereo unspecified) 8.46%
CC(=O)OCCN1C(=O)c2cccc3cc([N+](=O)[O-])cc(c23)C1=O 14.1%
Cc1ccc(-c2[nH]ncc2C(=O)c2ccc(Br)cc2)c(O)c1 7.57%
CCCN1C(=O)C(NC(=O)c2ccncc2)(C(F)(F)F)C2=C1CC(C)(C)CC2=O (stereo unspecified) -1.41%
Cc1ccc(/C=C/c2onc(C)c2S(=O)(=O)N2CCC(C(=O)NC(C)(C)C)CC2)cc1 2.7%
CC(C)C(=O)Nc1ccc(-c2csc(-c3ccccc3)n2)cc1 1.63%
CC(C)C(=O)Nc1cccc(-c2csc(-c3ccccc3)n2)c1 -59.4%
CCOC(=O)Cc1csc(NC(=O)/C=C/c2cccc(Br)c2)n1 -3.33%
COc1cc(C(=O)Nn2c(C)nc3ccccc3c2=O)cc(OC)c1OC 7.45%
CCc1ccc(/C=C2\C(=N)N3N=C(CC(=O)N4CCCCC4)SC3=NC2=O)cc1 10.1%
COc1ccc(/C=C2/C(=N)N3N=C(CC(=O)N4CCCC4)SC3=NC2=O)cc1OC 14.2%
Cc1ccc(/C=C2/C(=N)N3N=C(CC(=O)N4CCCC4)SC3=NC2=O)cc1 30.2%
CC(C)c1ccc(/C=C2\C(=N)N3N=C(CC(=O)N4CCCCC4)SC3=NC2=O)cc1 36.9%
CSc1ccc(/C=C2\C(=N)N3N=C(CC(=O)N4CCCCC4)SC3=NC2=O)cc1 26.3%
Cc1ccc(/C=C2\C(=N)N3N=C(CC(=O)N4CCCCC4)SC3=NC2=O)cc1 26.9%
C=CCOc1ccc(/C=C2/C(=N)N3N=C(CC(=O)N4CCCC4)SC3=NC2=O)cc1OC 11.3%
CSc1ccc(/C=C2/C(=N)N3N=C(CC(=O)N4CCCC4)SC3=NC2=O)cc1 12.1%
COc1cc([N+](=O)[O-])ccc1NC(=O)CCCOc1cc(C)ccc1C 8.46%
CCOC(=O)c1nn(-c2ccc(Cl)cc2)c2nc(Nc3ccccc3)cc(=O)n12 5.22%
COc1ccc(C(=O)Nc2ccc(C)cc2C(=O)c2ccccc2)c(OC)c1 5.96%
Cc1ccccc1CNC(=O)c1ccccc1N 14.8%
CCn1cc(/C=C/C(=O)Nc2ccn(Cc3c(F)c(F)c(F)c(F)c3F)n2)cn1 -8.72%
NC(=O)c1ccc(NC(=O)CSc2cn(CC(=O)N3CCOCC3)c3ccccc23)cc1 2.11%
COc1ccc(Nc2ccc(Cl)nn2)cc1 17.6%
C/C(=N\Nc1ncc(Br)cn1)c1cccc([N+](=O)[O-])c1 10.7%
N=C1/C(=C\c2ccc(Br)o2)C(=O)N=C2SC(CC(=O)N3CCOCC3)=NN12 36.3%
Cc1ccc(/C=C2/C(=N)N3N=C(CC(=O)N4CCCC4)SC3=NC2=O)o1 -4.18%
Cc1cccc(C(=O)NNC(=O)CCn2nnc3ccccc32)c1 1.08%
COCc1cc(C)nc(SCC(=O)Oc2ccccc2)c1C#N 15.3%
COCc1cc(C)nc(SCC(=O)Oc2ccc(Cl)cc2)c1C#N 16%
Cc1cc(C(F)(F)F)nn1Cc1n[nH]c(=S)n1-c1ccc(F)cc1 15.9%
CS(=O)(=O)c1ccc(Cl)c(NC(=O)C2CCCN(C(=O)c3ccc(Cl)cc3)C2)c1 (stereo unspecified) 6.85%
COc1ccc(C(=O)NC(C(=O)NCC(=O)Nc2c(C)cccc2C)C(C)C)cc1 (stereo unspecified) 3.58%
Cc1nn(CC(=O)N2CCOCC2)c(=O)c2nn(-c3ccccc3)c(C)c12 1.18%
COc1cc(O)c(C(CCN2CCN(c3ccccc3)CC2)c2ccc3c(c2)OCO3)c(OC)c1 (stereo unspecified) 7.18%
CC(=O)Oc1cc2oc(=O)cc(C)c2cc1Cl 14.8%
CC(=O)Oc1ccc2c(C)cc(=O)oc2c1 17%
CN(C(=S)Nc1ccc(Oc2ccccc2)cc1)c1ccc(O)cc1 21.8%
CC(C)(C)c1ccc(/C=N/NC(=S)Nc2cccnc2)cc1 9.92%
COc1ccc(O)c(/C=N/NC(=S)Nc2cccnc2)c1 25.1%
Fc1ccc(/C=N/NC(=S)Nc2cccnc2)cc1 7.01%
CC(C)N(C(=S)Nc1cccnc1)c1ccccc1 12.6%
Fc1cccc(F)c1/C=N/NC(=S)Nc1cccnc1 24.5%
NC(=O)c1ccc(NC(=O)CCCNC(=O)c2ccc(Cl)cc2)cc1 8.64%
CCc1ccc(C2=NNC(=Nc3cccc(S(=O)(=O)N(C)C)c3)SC2)cc1 4.35%
CCC(C)N(C(=O)c1csnn1)C(C(=O)NC1CCCC1)c1c(F)cccc1Cl (stereo unspecified) 7.33%
CCN(CC)CCNC(=O)c1ccc(NC(=O)c2ccc(C(=O)c3ccccc3)cc2)cc1 37.6%
Cc1ccc(S(=O)(=O)N2CCOC2CNC(=O)C(=O)NCCc2c[nH]c3ccccc23)cc1 (stereo unspecified) -3.07%
O=C(NCCc1c[nH]c2ccccc12)C(=O)NCC1OCCCN1S(=O)(=O)c1ccccc1 (stereo unspecified) 16.5%
COc1ccc(O)c(C(=O)c2cnc3c(c2)c(=O)[nH]c(=O)n3C)c1 3.44%
Fc1ccc(/C=N\Nc2cccc(F)c2)cc1 8.31%
Cc1ccc(N(C(=O)Cc2c[nH]c3ccccc23)C(C(=O)NC2CCCCC2)c2ccco2)cc1 (stereo unspecified) -1.52%
CN(C)CCCOc1ccc2c(c1)Sc1ccccc1CC2=O -4.85%
O=C(O[C@@H]1Cc2c(O)cc(O)cc2O[C@@H]1c1cc(O)c(O)c(O)c1)c1cc(O)c(O)c(O)c1 -0.22%
Oc1cc(O)c2c(c1)O[C@H](c1ccc(O)c(O)c1)[C@H](O)C2 37.1%
O=C1c2c(O)cc(O)cc2O[C@H](c2ccc(O)c(O)c2)[C@H]1O 7.35%
O=C1c2c(O)cc(O)cc2O[C@H](c2ccc(O)c(O)c2)[C@@H]1O 5.87%
COc1cc(C(=S)N2CCOCC2)cc(OC)c1OS(=O)(=O)c1ccc(C)cc1 3.46%
Cc1csc(Sc2ccc([N+](=O)[O-])cc2C(=O)OCC(=O)NC2CCCC(C)C2C)n1 (stereo unspecified) 16.8%

Source: PubChem BioAssay AID1903 (Southern Research Specialized Biocontainment Screening …, 2009)
